In the supplement of paper PMC10515830 one finds difference data, which are given here for 29 molecules.

Molecules are shown by their SMILES. Where a name gives a salt, the structure may show the parent alone.

In the assay the test system is Danio rerio larvae (5 dpf). Put plainly: difference in combined optomotor response to red, green and blue moving lines vs DMSO (percentage points); higher = stronger optomotor response than DMSO. To be noted: 10 µM; exposure time 6 h. The method, boiled down:
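Wild-type zebrafish larvae at 5 dpf were kept in 96-well plates and exposed for 6 h to 100 µL egg water holding library compound at a final concentration of 10 µM. From 3 h into exposure, the plates were held at 28.5 ℃ and photographed every 6 s through a 3-h programme of moving lines and 100 ms, 400Hz tones. Each behaviour was scored by Z-LaP Tracker, a DeepLabCut model, and averaged over 48 larvae per compound. Every value gives the compound mean minus the vehicle control mean, in percentage points.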
Take `N=C(N)c1ccc(OCCCCCOc2ccc(C(=N)N)cc2)cc1` [Pentamidine]: the difference came out at 5.19. The same measure for `CC[C@@H]1C(=O)OC[C@@H]1Cc1cncn1C` [(+)-Pilocarpine (hydrochloride)]: -5.32; for `Clc1ccc2nsnc2c1NC1=NCCN1` [Tizanidine (hydrochloride)]: -0.822. As for `C=CC[C@@H]1/C=C(\C)C[C@H](C)C[C@H](OC)[C@H]2O[C@@](O)(C(=O)C(=O)N3CCCC[C@H]3C(=O)O[C@H](/C(C)=C/[C@@H]3CC[C@@H](O)[C@H](OC)C3)[C@H](C)[C@@H](O)CC1=O)[C@H](C)C[C@@H]2OC`, the figure is -13.7; as for `CC(C[N+](C)(C)C)OC(N)=O` (centres undefined) [Bethanechol (chloride)], -6.5. With `Nc1ccn([C@@H]2O[C@H](CO)[C@@H](O)C2(F)F)c(=O)n1` [Gemcitabine], the difference was 2.24. In the case of `C#CCN[C@@H]1CCc2ccccc21` [Rasagiline], the difference is 6.27. The same measure for `COCC(=O)Nc1c(I)c(C(=O)NCC(O)CO)c(I)c(C(=O)N(C)CC(O)CO)c1I` (centres undefined) [Iopromide]: 5.16; for `C[C@@H]1C[C@H]2[C@@H]3CCC4=CC(=O)C=C[C@]4(C)[C@@]3(Cl)[C@@H](O)C[C@]2(C)[C@@]1(OC(=O)c1ccco1)C(=O)CCl` [Mometasone Furoate]: 3.46. As for `CC(=O)Oc1ccccc1C(=O)Nc1ncc([N+](=O)[O-])s1` [Nitazoxanide], the figure is -17.8. `NC(=O)N[C@@H](CCC(=O)O)C(=O)O` [N-Carbamyl-L-Glutamic Acid]: the difference came to 8.31.

`COc1ccccc1OCCNCC(O)COc1cccc2[nH]c3ccccc3c12` (centres undefined) [Carvedilol]: the difference was 3.65.

`COc1cc(C(=O)NS(=O)(=O)c2ccccc2C)ccc1Cc1cn(C)c2ccc(NC(=O)OC3CCCC3)cc12` [Zafirlukast]: the difference is -0.091. As for `COc1cccc2c1C(=O)c1c(O)c3c(c(O)c1C2=O)C[C@@](O)(C(C)=O)C[C@@H]3O[C@H]1C[C@H](N)[C@H](O)[C@H](C)O1` [Daunorubicin (hydrochloride)], the difference is -1.09. For `CCc1ccc(CCOc2ccc(CC3SC(=O)NC3=O)cc2)nc1` (centres undefined) [Pioglitazone (hydrochloride)], the difference is 3.69. In the case of `CO[C@H]1C[C@@H]2CC[C@@H](C)[C@@](O)(O2)C(=O)C(=O)N2CCCC[C@H]2C(=O)O[C@H]([C@H](C)C[C@@H]2CC[C@@H](O)[C@H](OC)C2)CC(=O)[C@H](C)/C=C(\C)[C@@H](O)[C@@H](OC)C(=O)[C@H](C)C[C@H](C)/C=C/C=C/C=C/1C` [Rapamycin], the difference was found to be 3.4.

On to `C#Cc1cccc(Nc2ncnc3cc(OCCOC)c(OCCOC)cc23)c1` [Erlotinib], for which the difference is -4.8. The same measure for `COc1cc2c(cc1OC)[C@@H](Cc1cc(OC)c(OC)c(OC)c1)[N+](C)(CCCOC(=O)CC/C=C/CCC(=O)OCCC[N+]1(C)CCc3cc(OC)c(OC)cc3[C@H]1Cc1cc(OC)c(OC)c(OC)c1)CC2` (some centres undefined) [Mivacurium (chloride)]: 5.12; for `CCOC(=O)[C@H](CCc1ccccc1)N[C@@H](C)C(=O)N1CCC[C@H]1C(=O)O` [Enalapril (maleate)]: 7.06; for `CCCCC[C@H](O)/C=C/[C@H]1[C@H](O)CC(=O)[C@@H]1C/C=C\CCCC(=O)O` [Prostaglandin E2]: 5.15. As for `C#C[C@]1(O)CC[C@H]2[C@@H]3CCC4=Cc5oncc5C[C@]4(C)[C@H]3CC[C@@]21C` [Danazol], the figure is -17.8. The same measure for `CN(C)CCC[C@@]1(c2ccc(F)cc2)OCc2cc(C#N)ccc21` [Escitalopram]: 1.8.

Turning to `Cc1cccc(Nc2ccccc2C(=O)O)c1C` [Mefenamic Acid], the difference is -15.5. As for `NCC[C@H](O)C(=O)N[C@@H]1C[C@H](N)[C@@H](O[C@H]2O[C@H](CN)[C@@H](O)[C@H](O)[C@H]2O)[C@H](O)[C@H]1O[C@H]1O[C@H](CO)[C@@H](O)[C@H](N)[C@H]1O` [Amikacin], the figure is 6.4; as for `COc1cc(Nc2c(C#N)cnc3cc(OCCCN4CCN(C)CC4)c(OC)cc23)c(Cl)cc1Cl` [Bosutinib], 2.77; as for `CC/C=C\C/C=C\C/C=C\C/C=C\C/C=C\CCCC(=O)OCC` [Eicosapentaenoic Acid ethyl ester], 7.27.

For `Oc1ncnc2[nH]ncc12` [Allopurinol], the difference worked out at 1.46. `CC(=O)CC(c1ccccc1)c1c(O)c2ccccc2oc1=O` (racemic) [(±)-Warfarin]: the difference is -1.34.

In the case of `CC(=O)Nc1nnc(S(N)(=O)=O)s1` [Acetazolamide], the difference turned out to be 3.65.
